Screens deposited in PubChem BioAssay by several laboratories.
Hits are enriched below; roughly 1.5% of the tested compounds scored in any of these assays.
Cdc25B inh = inhibitors of human Cdc25B phosphatase. recombinant Cdc25B, OMFP fluorescence Ex485/Em525. AID 368. P30305. 65,000 compounds, 0.1% hits. inhibition, %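 (compounds tested at 10 µM final in the well)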; in the data active means inhibition above about 50%
SK-BR-3 tox 24h = SK-BR-3 proliferation inhibitors; SK-BR-3 viability, CellTiter-Glo ATP luminescence, 24 h; hits give low values; viability, % at 10 µM; 41,000 compounds, 0.47% hits;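 active means viability at or below the median of all test compounds minus 3 SD, in both replicates if run twice, cut at about 45% in these data; inconclusive means duplicate replicates that disagree with each other; inactive means viability above that cutoff in every replicate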
Hsp90 inh = displaces geldanamycin probe from tumor Hsp90; P07900; NCI-N417 lysate Hsp90, Cy3B-geldanamycin FP displacement; 64,000 compounds, 0.35% hits; inhibition, % at 30 µM;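 active means inhibition above 50%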
DUSP1 inh = inhibitors of human MKP-1 phosphatase. P28562. recombinant MKP-1, OMFP hydrolysis fluorescence. inhibition, %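 (compounds tested at a single concentration somewhere between 10 and 100 µM)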. 65,000 compounds, 0.15% hits. AID 374;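 active means inhibition above about 50%, limit read from the data; inconclusive means inhibition over screen mean plus 3 SD, below that limit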
Target sequence (P28562 whole entry, looked up): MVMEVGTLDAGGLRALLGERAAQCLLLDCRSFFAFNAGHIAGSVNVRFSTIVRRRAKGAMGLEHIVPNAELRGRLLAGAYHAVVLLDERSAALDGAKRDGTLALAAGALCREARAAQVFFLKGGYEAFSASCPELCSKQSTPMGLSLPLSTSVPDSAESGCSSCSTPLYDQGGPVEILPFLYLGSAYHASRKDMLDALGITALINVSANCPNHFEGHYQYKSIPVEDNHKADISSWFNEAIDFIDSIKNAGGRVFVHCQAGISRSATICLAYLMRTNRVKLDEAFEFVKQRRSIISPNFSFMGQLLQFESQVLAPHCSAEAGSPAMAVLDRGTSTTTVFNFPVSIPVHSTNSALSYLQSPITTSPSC
HER2 expr 66K = lowers expression of human Her2 kinase | P04626 | SKBR-3 HER2 protein level, AlphaScreen, 18-24 h; hits give low values | HER2 level % of control, % at 10 µM | 65,000 compounds, 0.69% hits | AID 645;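 active means HER2 level under 5% of the carrier-only control; inconclusive means no clear call, values can overlap the other calls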;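 further: lower value means stronger loss of Her2 protein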
Hits are given with their value; 0 = inactive; ? = inconclusive; - = not tested or not shown.

SMILES | Cdc25B inh | SK-BR-3 tox 24h | Hsp90 inh | DUSP1 inh | HER2 expr 66K
Cn1c(=O)n(CCc2ccccc2)c(=O)c2c1nc1n2CCCN1c1ccc(F)cc1 | 0 | 0 | 0 | 0 | 0
CC(C)OC(=O)CSc1nc2ccccc2s1 | 0 | 0 | 93 | 0 | 0
Cc1ccc(NC(=O)CSc2nnc(Cc3cccn3C)n2-c2ccc(F)cc2)cc1 | 0 | - | 0 | 0 | 0
COc1cc(C2c3c(n[nH]c3C)C(=O)N2c2ccc(Br)cc2)ccc1O (stereo unspecified) | 0 | 0 | 0 | 0 | 0
CCSC1(SCC)N=C(N)C2(C#N)C(c3ccccc3)NC(C)=C(C)C12C#N (stereo unspecified) | 0 | 0 | 0 | 0 | 0
N.N.O=C(O)C1(C(=O)O)CCC1.[Pt+2] | - | - | 0 | - | -
C1CCC(c2nn3c(-c4n[nH]c5c4CCC5)nnc3s2)CC1 | 0 | 0 | 0 | 0 | 0
Cc1cc(C(=O)Nc2ccccn2)no1 | 0 | 0 | 0 | 0 | 0
CC1CCN(CCCNC(=O)c2cc3sccc3n2C)CC1 | 0 | 42 | 0 | 0 | 0
COC(=O)C1CCN(C(=O)COC(=O)CC(NC(N)=O)c2ccc(Cl)cc2)CC1 (stereo unspecified) | 0 | - | 0 | 0 | 0
CC(O)CCc1nc2ccc(C(=O)O)cc2[nH]1 (stereo unspecified) | 0 | 0 | 0 | 0 | -19
COCc1cc(C)nc(Nc2ccc(C)c(C)c2)c1C#N | 0 | - | 0 | 0 | -3.1
CCN1CCN(c2ncc(C(=O)Nc3cc(Cl)ccc3OC)c3ccccc23)CC1 | 0 | 33 | 0 | 0 | 0
COC(=O)c1ccc2c(=O)sc(N3CCC(C(N)=O)CC3)nc2c1 | 0 | - | 0 | 0 | 0
O=C(Oc1ccc(Cl)c2cccnc12)N1CCCCC1 | 0 | 0 | 0 | 0 | 0
N#Cc1c(-c2ccccc2)no[n+]1[O-] | - | - | 0 | - | -
O=C(Cn1cnc2ccccc2c1=O)NCCC(=O)Nc1ccc2c(c1)OCCO2 | 0 | 0 | 86 | 0 | 0
COC(=O)Nc1ccc(S(=O)(=O)N(CCO)CC(F)(F)C(F)F)cc1 | 0 | 0 | 0 | 0 | -19
Cc1nc2c(OCc3ccccc3)cccn2c1CC#N | - | - | 0 | - | -
NCC1OC(O[C@@H]2[C@H](O)C(OC3C(O)C(N)CC(N)C3OC3OC(CO)C(O)C(O)C3N)O[C@@H]2CO)C(N)C(O)C1O (stereo partly specified) | - | - | 0 | - | -
CCOC(=O)NC1(NCc2ccccc2)Oc2ccccc2O1 | 0 | - | 51 | 0 | 0
CC(=O)c1ccc(NC(=O)CSc2nnc(Cc3cccn3C)n2-c2ccc(F)cc2)cc1 | 0 | - | 87 | 0 | 0
Cc1cc(O)cc(O)c1-c1onc(C(F)(F)F)c1-c1cscn1 | 0 | - | 69 | 0 | 0
CCOC(=O)N1CCN(c2nnnn2-c2ccccc2)CC1 | 0 | 0 | 0 | 0 | -26
Cn1c(=O)n(CCc2ccccc2)c(=O)c2c1nc1n2CCN1c1ccccc1 | 0 | - | 0 | 0 | 0
SMILES | Cdc25B inh | SK-BR-3 tox 24h | Hsp90 inh | DUSP1 inh | HER2 expr 66K
Cc1nnc(SCc2nnc(-c3ccc(Cl)cc3)o2)n1-c1ccccc1 | 0 | - | 0 | 0 | 0
CCOc1ccc(S(=O)(=O)Nc2ccc3c(c2)OCO3)c2cccnc12 | 0 | 0 | 54 | 0 | 0
CCOc1ccc(S(=O)(=O)N2CCN(c3ccc(OC)cc3)CC2)c2cccnc12 | 0 | 0 | 0 | 0 | 0
Cc1noc(C)c1C(=O)N1CCc2ccccc2C1 | 0 | 0 | 0 | 0 | -16
O=C(COc1ccccc1)N1CCN(S(=O)(=O)c2cccs2)CC1 | 61 | 0 | - | 0 | 0
Oc1cc(O)cc(/C=C/c2ccc(O)c(O)c2)c1 | - | - | 108 | - | -
FC(F)(F)c1cc(-c2ccco2)nc(NCc2ccco2)n1 | 0 | 0 | 0 | 0 | 0
N#Cc1ccc(OCC(=O)N2CCN(S(=O)(=O)c3cccs3)CC2)cc1 | 0 | - | 0 | 0 | 0
O=C(Nc1cccc(C(=O)N2CCOCC2)c1)NC1CCCCC1 | 0 | 0 | 0 | 0 | -22
O=C(Oc1ccc(Cl)c2cccnc12)N1CCOCC1 | 0 | 0 | 0 | 0 | 1.0
O=C(Cc1cccs1)NCC1CCCO1 (stereo unspecified) | 0 | 35 | 0 | 0 | 0
Cc1nnc(SCc2nnc(-c3ccccc3Br)o2)n1-c1ccccc1 | 0 | - | 0 | 0 | -12
O=C(Nc1ccccn1)c1ccc2ccccc2n1 | 70 | - | 0 | 0 | 0
CCOc1cc(C2c3c(n[nH]c3C)C(=O)N2c2ccc(Br)cc2)ccc1O (stereo unspecified) | 0 | 37 | 0 | 0 | 0
Cc1cccn2c(=O)c3cc(C(=O)N4CCN(c5ccccc5)CC4)n(C)c3nc12 | 0 | 0 | 0 | 0 | 0
CCN(CC)c1ccc(-c2nn3c(-c4n[nH]c5c4CCC5)nnc3s2)cc1 | 0 | ? | 0 | ? | -29
CCOC(=O)N1CCN(C(=O)CSCc2nc(-c3ccccc3C)oc2C)CC1 | 0 | - | 0 | 0 | -23
CCCC1(CCC)NC(=O)N(CC(=O)Nc2cccc(OC)c2)C1=O | 0 | - | 0 | 0 | 0
CC1CCN(S(=O)(=O)c2ccc(S(=O)(=O)NCC3COCCO3)cc2)CC1 (stereo unspecified) | 0 | 0 | 0 | 0 | 0
NC(=O)C1(N2CCCCC2)CCN(C(=O)c2ccc(-n3cnnn3)cc2)CC1 | 0 | 42 | 0 | 0 | 0
CC1=CC(C#N)(C#N)C(C#N)(C#N)C(c2ccccc2)N1 (stereo unspecified) | 0 | 0 | 51 | 0 | 0
CN(C)CCCNc1ccc(N(O)O)c2cccnc12 | - | - | 0 | - | -
CC(C)c1nnc(NC(=O)CSc2nc3ccccc3s2)s1 | 0 | 0 | 0 | 0 | 0
N#Cc1c(-c2ccco2)cc(-c2ccccn2)nc1N | 0 | 0 | 0 | 0 | -1.2
O=C1CC(Sc2nnnn2C2CCCCC2)C(=O)N1c1ccccc1 (stereo unspecified) | 0 | - | 0 | 0 | -3.2
SMILES | Cdc25B inh | SK-BR-3 tox 24h | Hsp90 inh | DUSP1 inh | HER2 expr 66K
CC1=C(C#N)c2nc(N)c(C#N)c(C)c2/C1=C\c1ccccc1 | 0 | 0 | 0 | 0 | 0
CCOc1ccc(S(=O)(=O)N2CCN(c3ccccc3)CC2)c2cccnc12 | 0 | 42 | 0 | 0 | 0
N#Cc1c(-c2ccco2)cc(-c2cccnc2)nc1N | 0 | 0 | 0 | 0 | 0
CCCCC#Cc1nc(N)c2ncn([C@@H]3O[C@H](C(=O)NCC)[C@@H](O)[C@H]3O)c2n1 | - | - | 0 | - | -
COCc1cc(C)nc(Nc2ccc(C)cc2C)c1C#N | 0 | 38 | 0 | 0 | 0
Cc1ccnc(NC(=O)COC(=O)C2COc3ccccc3O2)n1 (stereo unspecified) | 0 | - | 0 | 0 | 0
CS(=O)(=O)c1nc(-c2ccco2)cc(C(F)(F)F)n1 | 0 | 31 | - | 0 | -22
O=C(NCC1CCCO1)c1ccc(C(=O)NCC2CCCO2)cc1 (stereo unspecified) | 0 | 0 | 0 | 0 | 0
Cc1cccc(NC(=O)c2oc3c(c2C)C(=O)CC(C)(C)C3)n1 | 0 | 0 | 0 | 0 | 0
O=S1(=O)C=C(Sc2nnc(-c3ccccc3)o2)c2ccccc21 | 0 | 1.4 | 0 | 0 | -9.4
CCOC(=O)c1c(NC(=O)CSc2n[nH]c(N)n2)sc(CC)c1C | 0 | - | 0 | 0 | -33
CC(=O)c1cccc(NC(=O)NC2CCCCC2)c1 | 0 | - | 0 | 0 | 0
CC1CC(C)CN(c2nc3c(c(=O)[nH]c(=O)n3C)n2CCSc2nc3ccccc3o2)C1 (stereo unspecified) | 0 | - | 0 | 0 | 0
CCCn1c(=O)c(C(=O)Nc2nnc(C)s2)c(O)c2ccccc21 | 0 | - | 0 | 0 | 0
